From PubChem BioAssay
In the library only some 7.5% were active in any assay of this set; here they are far more common.
Luc counter – Kinase-Glo luciferase inhibition (counter-screen); Kinase-Glo luciferase, ATP luminescence, 8 min; hit rate 0.28% among 200,000; Potency, µM (series often up to 38.3 µM), for the others: at the highest dose activity change, negative = inhibition, hits mostly inhibitors; note: % is set by controls: 0 for no effect and ±100 for the full control effect; nearly all actives have a fitted effect of over 60% in size
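Light output from Kinase-Glo luciferase with luciferin and 10 uM ATP in 50 mM imidazole pH 7.2, KCl, MgCl2, Tween 20, BSA; compound pin-delivered, 8-min ambient incubation, then luminescence read.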
NPC1 prom act – activates the NPC1 promoter | Potency, µM (top dose mostly 9.22 µM), for the others: at the highest dose activation, hits mostly activators | AID 485313 | hit rate 2.4% among 320,000 | Huh7 NPC1 promoter luciferase reporter, 24 h; note: % of control where 0% means no effect; nearly all actives have a fitted effect of over 60% in size
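In 1536-well qHTS, Huh7 cells harboring an NPC1 promoter–luciferase construct received compound for 24 h; activation was quantified by luminescence following luciferase reagent addition.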
ELG1 genotoxic – inducers of genotoxicity in HEK293T ELG1-luciferase cells | Potency, µM (series often up to 46 µM), inactives show at the highest dose activity change, positive = activation, hits mostly activators | HEK293T ELG1-luciferase reporter, luminescence, 16 h | hit rate 1.3% among 330,000; note: % of control where 0% means no effect; nearly all actives have a fitted effect of over 60% in size
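Genotoxicity was scored as increased ELG1-luciferase reporter signal, measured by ONE-Glo luminescence (30 min, room temperature). Compound or vehicle exposure of the HEK293T reporter cells lasted 16 hr at 37°C.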
Rab9 promoter act – activates the Rab9 promoter; hit rate 2.8% among 320,000; Potency, µM (series often up to 9.22 µM), inactives show at the highest dose activation, negative = inhibition, usual class: activators; Huh7 Rab9 promoter-luciferase reporter, luminescence, 24 h; note: % of control where 0% means no effect; nearly all actives have a fitted effect of over 60% in size
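Huh7 cells stably carrying a Rab9 promoter-luciferase reporter, 1500 cells per well in OP-MEM I with 10% FBS, treated with compound 24 hours at 37C. Luciferase activity read by luminescence after 10 minutes with Amplite reagent.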
SMN2 splice up – SMN2 splice variant enhancement; HEK293 SMN2-luciferase splicing reporter, luminescence, 30-36 h; Potency, µM (doses to about 46.1 µM), without a hit: top-dose activity change, positive = activation, hits mostly activators; hit rate 2.8% among 210,000; AID 1458; note: % of control where 0% means no effect; nearly all actives have a fitted effect of over 55% in size
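HEK293 cells carry an SMN2 […]–luciferase reporter in which exon 7 inclusion puts luciferase in frame. Cells were plated 10-12 h before compound addition, then incubated 30-36 h at 37C. ONE-Glo luminescence was read; sodium butyrate at 4.5 mM final served as control.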
FLuc modulator – counter-screen for miR-21 project: firefly luciferase inhibitors or activators. P08659. purified FLuc, Km substrates, luminescence inhibition. Potency, µM (doses to about 57.5 µM), without a hit: at the highest dose activity change, negative = inhibition, usual class: inhibitors. hit rate 6.9% among 360,000;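 note: plate controls were vehicle for no effect and reference inhibitor for full effect; nearly all actives have a fitted effect of over 55% in size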
Target sequence (P08659 whole entry, looked up): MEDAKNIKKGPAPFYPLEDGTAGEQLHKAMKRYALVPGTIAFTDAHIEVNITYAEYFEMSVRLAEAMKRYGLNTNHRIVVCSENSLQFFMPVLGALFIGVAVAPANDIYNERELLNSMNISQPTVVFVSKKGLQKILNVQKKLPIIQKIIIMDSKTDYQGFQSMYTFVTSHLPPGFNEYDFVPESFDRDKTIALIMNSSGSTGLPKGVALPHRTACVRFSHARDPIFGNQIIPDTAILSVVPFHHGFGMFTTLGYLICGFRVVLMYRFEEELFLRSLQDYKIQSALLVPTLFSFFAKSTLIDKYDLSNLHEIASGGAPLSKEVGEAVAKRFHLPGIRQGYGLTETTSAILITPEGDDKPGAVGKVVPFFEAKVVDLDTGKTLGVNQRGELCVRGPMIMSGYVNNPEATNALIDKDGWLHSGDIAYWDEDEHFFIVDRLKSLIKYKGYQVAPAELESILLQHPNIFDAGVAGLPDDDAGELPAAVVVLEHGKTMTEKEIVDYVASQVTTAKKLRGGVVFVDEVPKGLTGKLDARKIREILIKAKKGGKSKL
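Purified P. pyralis luciferase, 10 nM final, with Km-level 10 uM D-luciferin and 10 uM ATP in 50 mM Tris acetate pH 7.5, 10 mM Mg acetate, 0.01% Tween-20, 0.05% BSA; 6-point qHTS titration about 60 µM downward; luminescence read.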
* hit, by the source's call; ? = inconclusive; / = no result shown; ! = repeats disagree. Calls come from the whole dose curve; as a rule, active = well fitted curve in the direction sought with a large enough effect; inconclusive = small, poorly fitted or top-dose-only effect, or another doubt; inactive = no such curve, though single readings can be large; an effect the other way counts as inactive or inconclusive. Potency is the fitted concentration of half-maximal effect.

SMILES | Luc counter | NPC1 prom act | ELG1 genotoxic | Rab9 promoter act | SMN2 splice up | FLuc modulator
CCOc1ccc(NC(=O)CSc2nc3ccsc3c(=O)n2CCC(C)C)cc1 | / | / | / | / | / | -2%
CCc1nn(CC(=O)N2CCN(c3cccc(C)c3C)CC2)c(=O)c2cc3occc3n12 | / | / | / | / | 1% | -6%
Cc1cccc(-c2noc(-c3cc(C(C)C)[nH]n3)n2)c1 | / | / | / | / | / | 4.8µM*
Cc1nc(NC(=O)c2oc3ccccc3c2C)sc1C(=O)N(C)C | -11% | ? | ? | 2.8µM* | 10µM* | 11µM*
CC(=O)Nc1c(C)nn(-c2ccccc2)c1N1CCC(C(=O)NCc2cccc(F)c2)CC1 | / | / | / | / | / | -8%
CC1(C)CC(=O)c2sc(NC(=O)c3ccco3)nc2C1 | -14% | ? | 21µM* | 28% | ? | 6µM*
C=CCNC(=O)c1onc(CSc2ccc(Cl)cc2)c1C(=O)NCC=C | / | -4% | -3% | 3% | / | -3%
CCOc1ccc2nc(NC(=O)c3ccco3)sc2c1 | / | 0.32µM* | 1.3µM* | 0.32µM* | / | 0.67µM*
Cc1cccc(-c2nc(SCC(=O)Nc3ccc4c(c3)OCCO4)c(-c3ccccc3)[nH]2)c1 | / | / | / | / | -41% | 8.5µM*
COc1c(Cl)cc(Cl)cc1C(=O)Nc1ccc(CN2CCOCC2)cc1 | / | 2% | -2% | -7% | / | -15%
O=c1[nH]n(-c2ncnc3c2cnn3-c2ccccc2)c(=O)c2ccccc12 | 0% | -3% | 0% | 5% | -3% | 13µM*
CCC(C)c1ccc2oc(-c3ccc(NC(=O)Cn4cnc5c(=O)n(C)c(=O)n(C)c54)cc3)nc2c1 (stereo unspecified) | 2% | 23% | 7% | ? | -48% | 12µM*
COc1ccc(C(=O)Nc2nc3c(s2)CCc2cc(OC)ccc2-3)cc1 | / | / | / | / | -38% | 7.6µM*
Nc1cc(Cl)nc(N/N=C/c2ccccc2[N+](=O)[O-])n1 | -12% | ? | 25% | ? | ? | 24µM*
CCOC(=O)c1ccc(-c2ccc(C=O)o2)cc1 | / | ? | ? | ? | / | 24µM*
Nc1c[n+](N2CCOCC2)no1 | 1% | / | / | / | / | /
CC1CCN(C(=O)c2cc(-c3ccc(Cl)c(Cl)c3)on2)CC1 | 2% | 11% | 15% | 24% | ? | ?
O=C(Nc1ncc2c(n1)-c1ccccc1CC2)c1ccccc1 | 1% | 23% | 2% | 11% | 3% | ?
CN(C)c1ccc(/C=C/c2nc3ccccc3c(=O)[nH]2)cc1 | / | 0.11µM* | 0.58µM* | 0.089µM* | / | 0.21µM*
CCOc1ccccc1OCC(=O)Nc1cccc(S(=O)(=O)N2CCCCCC2)c1 | / | 7% | -1% | 0% | / | 1%
CC(=O)Nc1ccc(-c2csc(Nc3ccc(Cl)cn3)n2)cc1 | -7% | -3% | -4% | -4% | -42% | -20%
CC(=O)c1cccc(NC(=O)c2cc(C(C)C)on2)c1 | -6% | 0.63µM* | 9.2µM* | 4.5µM* | ? | 6.7µM*
CC(=O)Nc1nc(-c2ccc3ccccc3c2)cs1 | / | 0.63µM* | ? | 1.1µM* | / | 1.3µM*
COc1ccc(Nc2nc3c(S(=O)(=O)c4ccc(C)cc4)nnn3c3ccsc23)cc1Cl | / | / | / | / | / | -4%
CCOC(=O)Cc1ccc(NC(=O)NCc2ccc3c(c2)CCN3C(=O)CC)cc1 | / | / | / | / | / | 3%
COc1ccc(-c2csc(NC(=O)CSc3nc(C)nc4sc(C(=O)O)c(C)c34)n2)cc1 | / | -2% | 1% | -3% | / | 27µM*
COCCNC(=O)c1cc2oc3ccccc3c2n1C | -1% | 26% | ? | 3.2µM* | / | 9.5µM*
COCCCNC(=O)CCCn1c(SCC(=O)c2ccc(F)cc2)nc2c(sc3ccccc32)c1=O | / | / | / | / | -3% | -3%
